Compound activity: PubChem, National Center for Advancing Translational Sciences (NCATS)
HepG2 viability: qHTS for Inhibitors of TGF-b: Cytotox Counterscreen | HepG2 CAGA-GFP viability, ATP luminescence, 18 h | Potency, µM (highest dose often 46.1 µM), usual class: cytotoxic | actives 0.76% (n = 410,000)
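CellTiter-Glo luminescence gave cytotoxicity after 18 hours at 37 degrees C. The cells were HepG2 CAGA-GFP in 1% FBS DMEM, stimulated with 500 pg/mL TGF-beta after compound addition. %Activity was normalised to no-cell wells (complete cell-killing) and DMSO (no toxicity), and curves were fitted and classified.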
DT40 TDP1 CPT: qHTS for Inhibitors of human tyrosyl-DNA phosphodiesterase 1 (TDP1): qHTS in cells in presence of CPT; chicken DT40 Tdp1-/-;hTDP1 cells + 20 nM CPT, ATP luminescence, 48 h; Potency, µM (doses to about 46.2 µM), usual class: inhibitors; actives 12% (n = 420,000); further: nearly all actives have a fitted effect of over 55% in size
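Chicken DT40 Tdp1-/- cells complemented with human TDP1, 400 cells/well, exposed to compounds plus 20 nM camptothecin for at least 48 h at 37 C; viability read as ATP content by CellTiter-Glo luminescence.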
TGFb inhibitor: qHTS for Inhibitors of TGF-b. HepG2 CAGA-GFP TGF-b/SMAD3 reporter, GFP fluorescence, 18 h; TGF-beta stimulated, 500 pg/mL final. Potency, µM (titrated, usually from 46.1 µM), actives largely listed as inhibitors. actives 1.2% (n = 410,000); further: nearly all actives have a fitted effect of over 65% in size
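HEPG2 CAGA-GFP cells (1000/well, DMEM with 1% FBS) were pre-incubated 2 h at 37 degrees C, given compound by pin tool, then stimulated with TGF-beta at 500 pg/mL final for 18 h before per-cell GFP fluorescence imaging.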
HT1080NT lethal: qHTS for induction of synthetic lethality in tumor cells producing 2HG: qHTS for the HT-1080-NT fibrosarcoma cell line | actives 1.6% (n = 360,000) | Potency, µM (series often up to 46.1 µM), usual class: cytotoxic | HT-1080-NT fibrosarcoma viability, CellTiter-Glo ATP luminescence, 48 h;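 further: NT is the 2HG producing partner of a matched IDH1 knockdown line; nearly all actives have a fitted effect of over 55% in size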
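Toxicity toward the 2HG-producing NT line was scored as %Activity, normalised to DMSO and no-cell wells, from CellTiter-Glo luminescence after 48 hours' treatment.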
HT1080 IDH1KD tx: qHTS for induction of synthetic lethality in tumor cells producing 2HG: qHTS for the HT-1080-IDH1KD cell line; Potency, µM (top dose mostly 46.1 µM), usual class: cytotoxic; actives 2% (n = 360,000); HT-1080 IDH1 knockdown viability, ATP luminescence, 48 h; AID 686971, 2013
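Viability of IDH1-knockdown HT-1080 fibrosarcoma cells was assessed by CellTiter-Glo after 48 h at 37 °C with titrated compound; concentration-effect curves were classified by fit quality and response size.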
DT40 TDP1 no CPT: qHTS for Inhibitors of human tyrosyl-DNA phosphodiesterase 1 (TDP1): qHTS in cells in absence of CPT; Potency, µM (series often up to 46.2 µM), actives largely listed as inhibitors; actives 15% (n = 420,000); DT40 Tdp1-/- hTDP1 cells, no CPT, ATP luminescence, 48 h; further: nearly all actives have a fitted effect of over 55% in size
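Chicken DT40 Tdp1-/- cells complemented with human TDP1, screened without camptothecin (DMSO vehicle only), 400 cells/well. Compounds pin-transferred, cells incubated at 37 °C for at least 48 hr. Growth read as ATP-dependent luminescence (CellTiter-Glo, 30 min at RT).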
Each line names hits and unclear results; the compound was inactive in the other large screens. The list is not random: actives were taken first. Their share in the collection is about 17%. The call rests on the fitted dose curve; in most records, active means well fitted curve in the direction sought with a large enough effect; inconclusive means small, poorly fitted or top-dose-only effect, or another doubt; inactive means no such curve, though single readings can be large; an effect the other way counts as inactive or inconclusive.

C[C@@H](C(=O)NCC1CC1)[C@H]1C[C@]1(C)[C@H](NC(=O)OCc1ccccc1)c1ccccc1	DT40 TDP1 CPT 26µM, TGFb inhibitor inconclusive, DT40 TDP1 no CPT inconclusive
c1ccc(-n2nnnc2-c2cccc3ccccc23)cc1	DT40 TDP1 CPT 3.7µM, HT1080NT lethal 5.8µM, HT1080 IDH1KD tx 8.2µM, DT40 TDP1 no CPT 4.6µM
CS(=O)(=O)N(Cc1ccccc1)c1ccc(C(=O)NCc2ccccc2)cc1	DT40 TDP1 CPT inconclusive
O=C(CCCCCN1C(=O)c2cccc3cccc(c23)C1=O)NCc1cccnc1	DT40 TDP1 CPT 2.9µM, HT1080NT lethal 2.9µM, HT1080 IDH1KD tx 2.3µM, DT40 TDP1 no CPT inconclusive
Cc1ccccc1NC(=O)COC(=O)CC1CCCC1	none
COc1cccc(CN2CCNC(=O)C2CC(=O)NCC(C)(C)N2CCOCC2)c1OC (configuration not stated)	none
O=C(NCc1ccccn1)C1CC(c2ccccc2O)=NO1 (configuration not stated)	none
N#Cc1ccc(C(=O)N2CCCCC2c2cc(C(=O)Nc3cccc(C#N)c3)no2)cc1 (configuration not stated)	DT40 TDP1 CPT inconclusive, DT40 TDP1 no CPT inconclusive
Cc1oc(-c2ccccc2F)nc1CS(=O)(=O)CC(=O)N1CCN(c2ccccc2)CC1	DT40 TDP1 CPT inconclusive, TGFb inhibitor inconclusive, DT40 TDP1 no CPT inconclusive
Cc1ncoc1C(=O)NC1CC(C)(C)Cc2c1cnn2-c1ccccc1 (configuration not stated)	none
CN(C)CCCN(C(=O)CCS(=O)(=O)c1ccccc1)c1nc2cc3c(cc2s1)OCO3	DT40 TDP1 CPT 1.3µM, TGFb inhibitor inconclusive, DT40 TDP1 no CPT 1.46µM
COc1ccc(NC(=O)c2ccc(CNS(=O)(=O)c3ccc4c(c3)C(C)(C)C(=O)N4C)cc2)cc1	DT40 TDP1 CPT inconclusive, DT40 TDP1 no CPT inconclusive (no result: HT1080NT lethal, HT1080 IDH1KD tx)
Cn1cccc1-c1cc(C(=O)N/N=C/C=C/c2ccccc2)[nH]n1	DT40 TDP1 CPT inconclusive, DT40 TDP1 no CPT inconclusive
CCN(C[C@H]1N[C@@](C)(C(=O)OC)[C@H]2C(=O)N(C)C(=O)[C@@H]12)C(=O)COc1ccccc1	DT40 TDP1 CPT inconclusive, DT40 TDP1 no CPT inconclusive
COc1ccccc1N=c1scc(-c2ccc3c(c2)NC(=O)CO3)n1CC1CCCO1 (configuration not stated)	DT40 TDP1 no CPT 18.4µM
Cc1cccc(NC(=O)C2CCN(S(=O)(=O)c3cccc4cccnc34)CC2)n1	DT40 TDP1 no CPT inconclusive
COc1ccc(NC(=O)CC(c2ccc(F)cc2)c2ccc(OC)cc2)cc1 (configuration not stated)	DT40 TDP1 CPT inconclusive, DT40 TDP1 no CPT 15µM
O=C1NC(Cc2ccc(O)cc2)c2nc3ccc(Br)cc3c(=O)n2-c2ncccc21 (configuration not stated)	DT40 TDP1 no CPT inconclusive
CC(C)(C)c1ccc(-n2ncc3c2CCCC3NC(=O)CCC2=NNC(=O)CC2)cc1 (configuration not stated)	DT40 TDP1 CPT 9.2µM, DT40 TDP1 no CPT 3.3µM
Cc1ccc(C(=O)NCC(=O)OCC(=O)c2ccc(Br)s2)cc1	TGFb inhibitor inconclusive
CC(C)[C@@H](C(=O)NC1CCCC1)N1C(=O)N2CCc3c([nH]c4ccccc34)[C@@]2(C)C1=O	DT40 TDP1 CPT inconclusive, DT40 TDP1 no CPT inconclusive
Cc1cc(C)c(OCC(=O)N(Cc2ccc(N(C)C)cc2)CC2CCCO2)c(C)c1 (configuration not stated)	DT40 TDP1 CPT 16µM, DT40 TDP1 no CPT 10µM (no result: HT1080NT lethal, HT1080 IDH1KD tx)
Cc1ccc(C(C)C)cc1OCC(=O)NCCCn1ccnc1	DT40 TDP1 CPT inconclusive, DT40 TDP1 no CPT 23µM
CCOC(=O)N1CCN(C(=O)/C=C/c2ccc(OC)c(OC)c2)CC1	none
CCCOc1ccc(NC(=O)CC2C(=O)N(CC)C(=S)N2Cc2cccs2)cc1 (configuration not stated)	DT40 TDP1 CPT inconclusive, TGFb inhibitor inconclusive, HT1080NT lethal inconclusive, HT1080 IDH1KD tx 20µM, DT40 TDP1 no CPT inconclusive
COc1ccc(OCc2cc(-c3ccc(Cl)cc3)no2)cc1	HT1080NT lethal inconclusive
O=C(CSc1nc2ccccc2[nH]1)Nc1ccc(F)cc1	none
COc1ccc(Nc2ncc3c(n2)CC(c2ccccc2)CC3=O)cc1 (configuration not stated)	DT40 TDP1 CPT inconclusive, DT40 TDP1 no CPT inconclusive
O=C(Cc1csc(Nc2nc(=S)[nH]c3ccccc23)n1)N1CCN(c2cccc(Cl)c2)CC1	DT40 TDP1 CPT 15µM, HT1080NT lethal inconclusive, DT40 TDP1 no CPT 15µM
Cc1ccc(C)c(N2CCN(C(=O)c3cc4cc5ccc(C)cc5nc4o3)CC2)c1	DT40 TDP1 no CPT inconclusive (no result: HT1080NT lethal, HT1080 IDH1KD tx)
CC(C)(C)OC(=O)N1CCC(c2cc(=O)n3[nH]c(-c4ccc(Cl)cc4)cc3n2)CC1	DT40 TDP1 CPT 21µM, DT40 TDP1 no CPT 23µM
COc1cc(Cl)c(NC(=O)c2cc3ccccn3n2)c(OC)c1	DT40 TDP1 CPT 16µM, DT40 TDP1 no CPT 21µM (no result: HT1080NT lethal, HT1080 IDH1KD tx)
CC(NC(=O)C1CCOCC1)c1nnc2n1CCN(Cc1ccc3cccnc3c1)CC2 (configuration not stated)	none (no result: HepG2 viability, TGFb inhibitor, HT1080NT lethal, HT1080 IDH1KD tx)
O=C(CSc1ccc(Cl)cc1)Nc1ccc(-c2nc3ccccc3[nH]2)cc1	DT40 TDP1 CPT 12µM, HT1080NT lethal inconclusive, HT1080 IDH1KD tx inconclusive, DT40 TDP1 no CPT 8.2µM
CCOC(=O)C1CCCN(C(=O)c2ccc3c(c2)C(C)(C)CCC3(C)C)CC1 (configuration not stated)	DT40 TDP1 CPT 8.2µM, TGFb inhibitor 14µM, HT1080NT lethal inconclusive, HT1080 IDH1KD tx inconclusive, DT40 TDP1 no CPT 6.5µM
Cc1ccc(N2C(S)=C(C#N)C(=O)NC2c2ccco2)cc1 (configuration not stated)	DT40 TDP1 CPT 23.1µM, TGFb inhibitor inconclusive, HT1080NT lethal inconclusive, DT40 TDP1 no CPT inconclusive
COc1cc(/C=C/C(=O)O)cc(S(=O)(=O)Nc2ccccc2C(=O)NCc2ccco2)c1OC	none
C#CCN(C)Cc1ccccc1	none
O=C(NCc1ccccc1)c1cc(C2COCCN2C(=O)C2CC2)on1 (configuration not stated)	none
CCOC(=O)c1ccc(N=c2sc(C(=O)OC)cc(=O)n2CCCN2CCOCC2)cc1	DT40 TDP1 CPT 14.6µM, TGFb inhibitor inconclusive, HT1080NT lethal inconclusive, HT1080 IDH1KD tx inconclusive, DT40 TDP1 no CPT 14.6µM
COc1ccc(OC)c(NC(=O)C2(C)CCN2CCOc2ccccc2)c1 (configuration not stated)	DT40 TDP1 CPT 23µM, DT40 TDP1 no CPT inconclusive
